# Test results reported in PubChem BioAssay.
# Results filed as inconclusive are left out. Calls of active or inactive are those of the source. Cut-off read from the data, not from the text of the source, unless noted: active = inhibition above about 30%; inactive = the rest.
# What was measured:
# [1] = Her2 expression decrease, cell viability multiplex – SKBR3 breast tumor cells, AlphaScreen, ATP viability, primary screen (AID 461;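 active = Her2 level under about 52% in both replicate screens, with viability over 70% of control, limit read from the data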;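 for Her2 level: lower value means less Her2 protein in the cells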;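 for viability: percent of carrier control wells set as 100% viability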); conditions: SKBR3 Her2 protein level, 18-24 h, measured here: SKBR3 viability, ATP luminescence, at 10 µM
# [2] = target: Receptor tyrosine-protein kinase erbB-2 (Homo sapiens) (UniProt P04626); assay: as above; conditions: 18-24 h, at 10 µM, stronger effect = lower value
# Chain of Receptor tyrosine-protein kinase erbB-2 (Homo sapiens) (P04626 whole entry, looked up): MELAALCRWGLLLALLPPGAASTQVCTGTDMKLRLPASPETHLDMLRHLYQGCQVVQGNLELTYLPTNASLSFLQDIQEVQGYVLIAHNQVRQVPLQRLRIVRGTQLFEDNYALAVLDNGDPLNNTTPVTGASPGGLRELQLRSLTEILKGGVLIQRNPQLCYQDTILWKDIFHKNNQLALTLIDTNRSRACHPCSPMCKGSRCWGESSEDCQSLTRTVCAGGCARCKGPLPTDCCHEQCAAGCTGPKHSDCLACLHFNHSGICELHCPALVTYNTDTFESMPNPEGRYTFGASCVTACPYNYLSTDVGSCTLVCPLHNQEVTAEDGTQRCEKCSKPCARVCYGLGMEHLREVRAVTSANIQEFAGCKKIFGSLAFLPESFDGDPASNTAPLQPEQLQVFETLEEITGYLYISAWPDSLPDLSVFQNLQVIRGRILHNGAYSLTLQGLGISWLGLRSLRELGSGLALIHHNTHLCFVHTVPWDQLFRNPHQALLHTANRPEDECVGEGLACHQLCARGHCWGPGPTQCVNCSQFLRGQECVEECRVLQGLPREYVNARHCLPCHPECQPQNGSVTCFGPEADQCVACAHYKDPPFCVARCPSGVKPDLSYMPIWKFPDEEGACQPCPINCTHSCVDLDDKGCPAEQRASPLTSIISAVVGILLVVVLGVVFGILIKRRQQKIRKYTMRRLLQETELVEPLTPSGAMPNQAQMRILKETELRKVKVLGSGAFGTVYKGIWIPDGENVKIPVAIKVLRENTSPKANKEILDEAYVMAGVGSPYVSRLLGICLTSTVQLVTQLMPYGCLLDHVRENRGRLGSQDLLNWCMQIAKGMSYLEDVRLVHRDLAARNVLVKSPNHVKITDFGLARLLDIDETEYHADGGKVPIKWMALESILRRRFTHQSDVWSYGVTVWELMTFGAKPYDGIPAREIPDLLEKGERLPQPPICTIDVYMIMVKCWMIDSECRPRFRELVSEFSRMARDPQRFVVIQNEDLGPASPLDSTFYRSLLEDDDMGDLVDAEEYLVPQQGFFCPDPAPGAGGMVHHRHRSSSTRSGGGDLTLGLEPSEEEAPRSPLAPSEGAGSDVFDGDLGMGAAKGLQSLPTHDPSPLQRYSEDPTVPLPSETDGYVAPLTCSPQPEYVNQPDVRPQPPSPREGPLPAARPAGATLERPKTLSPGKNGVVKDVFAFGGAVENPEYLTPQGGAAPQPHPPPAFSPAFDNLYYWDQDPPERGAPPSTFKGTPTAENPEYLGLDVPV
# [3] = reduced viability of SK-BR-3 breast cancer cells – cell-based, 24 h, human, pilot screen (AID 572;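 active = viability at or below 10% of carrier control in both of two separate runs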;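 note: compound exposure lasted between 18 and 24 h rather than exactly 24 h; 100% = carrier-treated control wells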); conditions: SK-BR-3 viability, CellTiter-Glo luminescence, at 10 µM, stronger effect = lower value
# [4] = HUVEC growth inhibition – cell-based, human, primary screen (AID 575;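 active = viability at or below 30% in both replicate assays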;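 note: 100% = median of untreated cell wells with 0.1% DMSO on each plate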); conditions: HUVEC proliferation, CellTiter-Glo luminescence, 72 h; at 10 µM; stronger effect = lower value
# [5] = H69AR cell proliferation blockers – human, duplicate replicates, primary screen (AID 580;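 active = viability at or under a set limit in both replicates, limit being median viability minus 3 SD, cut at about 48% in these data, passing the limit was not always enough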;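 note: 100% = mean luminescence of untreated wells and 0% = no signal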); conditions: H69AR lung tumor cells viability, ATP luminescence, 72 h; at 10 µM; stronger effect = lower value
# [6] = MRP1 drug-resistance reversers in H69AR cells – cell-based, doxorubicin co-treatment, pilot screen (AID 601;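 active = viability loss from added drug above about 55%, and viability with drug at most 40%, in both replicates, limit read from the data, passing the limit was not always enough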); conditions: CellTiter-Glo, 72 h, at 10 µM; for differential viability (reversal): stronger effect = higher value
# [7] = yeast transport mutant growth inhibition pilot in 384-well plates, post-Golgi transport modulator project (AID 636; in the data active = inhibition above about 31%); conditions: absorbance 615 nm, about 18 h, stronger effect = higher value
# [8] = growth suppression of yeast trafficking mutant, preliminary HTS, modulators of trafficking downstream of Golgi apparatus project, 1536-format plate, OD 615 nm (AID 637); conditions: yeast transport mutant growth, absorbance 615 nm, 18 h; stronger effect = higher value
# [9] = S. cerevisiae growth inhibition in permissive medium (OD615), pilot counter-assay for S. cerevisiae lifespan shortening project, permissive growth control (AID 705;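 active = growth inhibition above 25% in both replicates, a cutoff set 3 SD above the mean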); conditions: OD615, 24 h, at 10 µM, stronger effect = higher value
# [10] = S. cerevisiae growth inhibition in restrictive medium, OD615, pilot screen, restrictive growth control, yeast lifespan reduction project (AID 706;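 active = growth inhibition above a set limit, 3 SD over mean compound inhibition, in both replicates, cut at about 43% in these data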;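 note: modified DeaD lifespan yeast strain shifted to restrictive glucose medium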); conditions: OD615, 48 h, at 10 µM, stronger effect = higher value
# [11] = doxorubicin toxicity protection in MRP-1 cells – H69AR cells, CellTiter-Glo, duplicate, MRP-1 activator project, pilot screen (AID 807;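 active = viability increase at or above a cutoff of the median across tested compounds plus 3 SD, cut at about 8.5% in these data, passing the limit was not always enough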;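 note: compound pretreatment 18-22 h then 72 h combined with doxorubicin; 0% = doxorubicin alone and 100% = vehicle without doxorubicin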); conditions: H69AR viability with doxorubicin, CellTiter-Glo luminescence; at 10 µM; stronger effect = higher value
# [12] = RAM pathway blockade in budding yeast – dse1pr::URA3 reporter, 5-FOA selection, pilot screen (AID 869;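 active = inhibition over a set limit, the all-compound mean plus 3 SD, in both replicate runs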;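 note: 0% = DMSO wells with no growth and 100% = 10 µM 1-NA-PP1 with full growth; RAM network block rescues cells from 5-FOA so hits raise OD615 growth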); conditions: S. cerevisiae dse1pr::URA3 5-FOA growth, OD615, 2 d; at 10 µM; stronger effect = higher value; strain carries analog-sensitive mutant Cbk1 kinase
# [13] = RAM signaling pathway blockade in yeast – S. cerevisiae, Pdr1DBD-CYC8 efflux-inhibited sensitized strain, primary screen (AID 1298;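 active = RAM network inhibition above 8.4% in each of two replicates, 3 SD over the compound average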;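 note: 0% = DMSO untreated cells without growth and 100% = 10 µM 1-NA-PP1 full growth; higher means more yeast growth rescued from 5-FOA killing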); conditions: S. cerevisiae cbk1-as DSE1-URA3 strain, 5-FOA growth OD615, 2 d; at 50 µM; stronger effect = higher value
# [14] = viability of HCT116 without oncogenic beta-catenin – human colon tumor cells, pilot screen (AID 823;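 active = cell viability at or below a set limit in both duplicate runs, the limit being the all-compound median minus 4 SD, cut at about 23% in these data, passing the limit was not always enough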;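 note: 0% = wells killed by 20 µM Hyamine and 100% = untreated DMSO cell wells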); conditions: HCT116 beta-catenin knockout viability, CellTiter-Glo, 60 h; at 10 µM; stronger effect = lower value
# [15] = viability of PTEN-null HCT116 cells – cell-based, HCT116 clonal line, CellTiter-Glo, pilot screen (AID 824;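 active = viability at or below 27.92% in each of two runs, the all-compound median minus 4 SD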;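 note: 0% = 20 µM Hyamine control and 100% = vehicle cell control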); conditions: HCT116 PTEN-deleted viability, 60 h, at 10 µM, stronger effect = lower value
# [16] = H69AR cells + 2 uM doxorubicin, measured here: viability with 2 uM doxorubicin, stronger effect = lower value
# [17] = H69AR cells, compound alone cytotoxicity
Structure (SMILES),viability [1] [%],Her2 level [2],viability [3],viability [4],viability [5],differential viability (reversal) ([6]; H69AR cells + 2 uM doxorubicin),"viability [6, 16] [%]","viability [6, 17] [%]",inhibition [7],inhibition [8],growth inhibition [9],growth inhibition [10],viability increase [11],inhibition [12],RAM network inhibition [13],viability [14],viability [15]
N#CC1=C(N)Oc2cc(O)ccc2C1C1CCCCC1 (stereo not drawn),121,89.5% (inactive),121% (inactive),47.4% (inactive),12.2% (active),-51.2% (inactive),63.4,12.2,-1.17% (inactive),4.17% (inactive),-0.885% (inactive),-9.19% (inactive),-5.63% (inactive),0.455% (inactive),3.93% (inactive),,
COc1ccc(-n2ncc3c(N4CCN(c5cccc(C)c5C)CC4)ncnc32)cc1,88,79% (inactive),88% (inactive),11.3% (active),27.1% (active),5.39% (inactive),21.7,27.1,-2.4% (inactive),-2.17% (inactive),-5% (inactive),-6.91% (inactive),-7.5% (inactive),1.51% (inactive),7.15% (inactive),,
CC1CCc2nn(CC(=O)N3CCN(C(=O)c4ccco4)CC3)cc2C1 (stereo not drawn),79.5,95.5% (inactive),79.5% (inactive),119% (inactive),91.6% (inactive),11.8% (inactive),79.8,91.6,0% (inactive),2.67% (inactive),-0.485% (inactive),5.38% (inactive),,3.15% (inactive),7.21% (inactive),104% (inactive),97.9% (inactive)
CCn1c2ccccc2c2cc(Nc3cc(C)nc4ncnn34)ccc21,93,49% (active),93% (inactive),18.1% (active),29.4% (active),-28% (inactive),57.4,29.4,-1.6% (inactive),0% (inactive),,72.4% (active),-7.76% (inactive),-0.255% (inactive),-1.23% (inactive),,12.2% (active)
Cc1cc(C)c2c(=O)n(CC(=O)N3CCC(Cc4ccccc4)CC3)sc2n1,108,84% (inactive),108% (inactive),77% (inactive),3.96% (active),-6.3% (inactive),10.3,3.96,-6.53% (inactive),-2.17% (inactive),73% (active),89.2% (active),-6.66% (inactive),1.6% (inactive),3.67% (inactive),,68.7% (inactive)
O=C(CCNS(=O)(=O)c1cccc2nsnc12)NCc1cccs1,101,85.5% (inactive),101% (inactive),94.3% (inactive),96% (inactive),0.62% (inactive),95.4,96,-9.45% (inactive),4.13% (inactive),-4.72% (inactive),-7.42% (inactive),-3.39% (inactive),1.54% (inactive),3.13% (inactive),,95.4% (inactive)
O=C(CCNS(=O)(=O)c1cccc2nsnc12)Nc1ccc2c(c1)OCCO2,90.5,96% (inactive),90.5% (inactive),88.7% (inactive),101% (inactive),12.9% (inactive),88.5,101,-7.95% (inactive),-1.11% (inactive),-7.75% (inactive),-0.065% (inactive),-3.8% (inactive),2.37% (inactive),4.76% (inactive),,98.9% (inactive)
CN1C(=O)C(O)(CC(=O)c2ccccc2O)c2cc(Br)ccc21 (stereo not drawn),103,85.5% (inactive),103% (inactive),45.5% (inactive),27% (active),-24.3% (inactive),51.3,27,-4.53% (inactive),4% (inactive),-2.37% (inactive),18% (inactive),-6.06% (inactive),-0.67% (inactive),-2.32% (inactive),,
COc1ccc(CCn2c(-c3ccco3)nc3ccccc3c2=O)cc1OC,73,89% (inactive),73% (inactive),84.3% (inactive),,-29.2% (inactive),82.1,52.8,-5.95% (inactive),-0.49% (inactive),-7.24% (inactive),-21.7% (inactive),-3.68% (inactive),0.935% (inactive),5.3% (inactive),54.5% (inactive),57.1% (inactive)
Cc1c(C(=O)Nc2nnc(C(F)(F)F)s2)oc2ccccc12,91.5,81.5% (inactive),91.5% (inactive),51% (inactive),84.8% (inactive),-8.24% (inactive),93.1,84.8,-6% (inactive),-3.33% (inactive),-4.23% (inactive),13.6% (inactive),,2.56% (inactive),4.2% (inactive),,65.5% (inactive)
CC1CCCCN1S(=O)(=O)c1ccc(NC(=O)c2cccs2)cc1 (stereo not drawn),73.5,83% (inactive),73.5% (inactive),,85.5% (inactive),1.84% (inactive),83.6,85.5,-1.17% (inactive),-13.2% (inactive),-8.63% (inactive),-13.5% (inactive),-4.32% (inactive),1.48% (inactive),0.93% (inactive),76.2% (inactive),82% (inactive)
O=C(CS(=O)(=O)c1cn(Cc2ccc(F)cc2)c2ccccc12)N1CCCCC1,92,88.5% (inactive),92% (inactive),,99.9% (inactive),11.9% (inactive),88,99.9,-5.68% (inactive),-5.17% (inactive),-24.1% (inactive),-12.8% (inactive),-3.63% (inactive),2.3% (inactive),5% (inactive),82.4% (inactive),82.9% (inactive)
Cn1c(=O)oc2cc(S(=O)(=O)N3CCN(c4ccccn4)CC3)ccc21,88.5,91.5% (inactive),88.5% (inactive),,73.8% (inactive),0.275% (inactive),73.5,73.8,0.26% (inactive),-3.67% (inactive),-8.03% (inactive),-3.75% (inactive),-5.33% (inactive),1.97% (inactive),5.16% (inactive),66% (inactive),69.4% (inactive)
CN(C)c1ccc(NC(=O)Cn2cc3c(n2)CCCC3)cc1,77.5,67% (inactive),77.5% (inactive),,74% (inactive),-10.1% (inactive),84.1,74,-4.13% (inactive),-5% (inactive),11.9% (inactive),13.9% (inactive),-2.45% (inactive),2% (inactive),1.84% (inactive),64.2% (inactive),62% (inactive)
CC1(C)CC2CC(C)(CN2S(=O)(=O)c2ccc(N)cc2)C1 (stereo not drawn),,,120% (inactive),99.6% (inactive),89.4% (inactive),8.43% (inactive),80.9,89.4,-8.93% (inactive),-8.36% (inactive),-0.15% (inactive),8.29% (inactive),-2.62% (inactive),0.505% (inactive),9.14% (inactive),88% (inactive),87.6% (inactive)
O=C(NCCN1C(=O)C2C3C=CC(C3)C2C1=O)Nc1ccccn1 (stereo not drawn),114,102% (inactive),114% (inactive),,95.8% (inactive),12.5% (inactive),83.3,95.8,-3.6% (inactive),-2.33% (inactive),5% (inactive),-0.24% (inactive),-0.81% (inactive),0.595% (inactive),3.24% (inactive),107% (inactive),92.2% (inactive)
COc1ccccc1S(=O)(=O)Cc1ccc(C(=O)NCCN2CCCCCC2)o1,71,102% (inactive),,97.5% (inactive),102% (inactive),11.8% (inactive),90,102,-0.9% (inactive),-1.33% (inactive),2.4% (inactive),-14.5% (inactive),-2.82% (inactive),1.38% (inactive),7.66% (inactive),104% (inactive),104% (inactive)
Cc1cc(C)c2c(=O)n(CC(=O)NCCCN3CCOCC3)sc2n1,98,89.5% (inactive),98% (inactive),64.1% (inactive),,4.36% (inactive),35.5,39.8,-4.53% (inactive),-2.67% (inactive),4.33% (inactive),0.575% (inactive),-4.85% (inactive),1.51% (inactive),3.11% (inactive),,56.5% (inactive)
Cc1cc(C)c2c(=O)n(CC(=O)NCCCN3CCN(c4ccccc4F)CC3)sc2n1,107,70.5% (inactive),107% (inactive),,3.21% (active),2.02% (inactive),1.19,3.21,-4.8% (inactive),10% (inactive),16.2% (inactive),7.71% (inactive),-7.84% (inactive),1.52% (inactive),5% (inactive),3.95% (active),1.7% (active)
OC1(c2cccc(C(F)(F)F)c2)CCN(c2ccc(-c3ccccc3)nn2)CC1,71.5,78.5% (inactive),71.5% (inactive),86.4% (inactive),,-2.92% (inactive),61.9,59,0.27% (inactive),0.98% (inactive),-3.31% (inactive),-9.3% (inactive),-8.34% (inactive),1.11% (inactive),5.46% (inactive),10.7% (active),46.8% (inactive)
